# According to PubChem BioAssay (NCATS):
# Results filed as inconclusive are left out. Entries that show only a call come without a potency. The source made the active and inactive calls. Calls follow the shape of the dose curve; as a rule, active = well fitted inhibition curve with a large enough effect; inconclusive = small, poorly fitted or top-dose-only effect; inactive = flat fitted curve, though single readings scatter. Where a SMILES comes first, the peptide text is derived from it. The star is where a group is joined. AMC = Cc1cc(=O)oc2cc(N*)ccc12; Cbz = O=C(OCc1ccccc1)*
# Biological target: Phospholipid hydroperoxide glutathione peroxidase GPX4 (Homo sapiens) (UniProt P36969)
# Assay: Primary qHTS Assay for Inhibitors of Recombinant Selenoprotein Glutathione Peroxidase 4 (GPX4) (AID 1845192); also: nearly all actives have a fitted effect of over 65% in size
# Conditions: recombinant GPX4, GR-coupled NADPH fluorescence, 15 min; series mostly up to 27.8 µM
# From the text: Assay Provider: Elias S.J. Arner MD PhD.
# Department of Medical Biochemistry and Biophysics
# Karolinska Institutet, Solna, Stockholm, Sweden
# Selenoprotein glutathione peroxidases (GPX), like the ubiquitously expressed GPX1 and the ferroptosis modulator GPX4, enact their antioxidant activities by reducing hydroperoxides using glutathione. […] GPX1 and GPX4 inhibitors have thus shown promise as anti-cancer agents. Existing inhibitors are often promiscuous, or modulate GPX activity only indirectly, so novel direct inhibitors identified through screening against GPX1 and GPX4 could be valuable. Here, we developed optimized glutathione reductase (GR)-coupled GPX assays for the biochemical high-throughput screen (HTS) of almost 12,000 compounds with known mechanisms of action. Initial hits were triaged using a GR counter-screen, assessed for isoform specificity using a separate GPX2 assay, and were assessed for general selenocysteine-targeting activity using a thioredoxin reductase (TXNRD1) assay. With this suite of assays, we identified novel GPX1/GPX2- and GPX4-specific inhibitors and can here present a validated pipeline for future discovery research for selenoprotein-targeting agents.
# SEQUENCE No. (e.g., 1, 2, 3, etc.); […] (e.g., Cells, Incubation, Reagent, etc.); VALUE; DESCRIPTION.
# 1; Reagent 1; 3 uL; 333.33 nM GPx4 enzyme or no enzyme control in 1536-well, black, solid Greiner assay plate.
# 2; Compound; 25 nL; Kalypsis pin tool (Wako USA) equipped with a 1536-well pin head.
# 3; Incubation; 30 min; room temperature.
# 4; Reagent 2; 1 uL; 500 nM GR, 5 mM GSH, 2.5 mM NADPH solution
# 5; Reagent 3; 1 uL; 2.5 mM CHP in 50% EtOH.
# 6; Detection; Fluorescence; ViewLux microplate reader, excitation 340 nm and emission 450 nm.
# 7; Incubation; 15 min; room temperature.
# 8; Detection; Fluorescence; ViewLux microplate reader, excitation 340 nm and emission 450 nm.
# NOTES (numbers refer to Sequence numbers above)
# 1. 3 µL of 333.33 nM GPX4 and 0.016% BSA in assay buffer (50 mM Tris-HCl, 2 mM EDTA (pH 7.5), 150 mM NaCl) was added to columns 3-48 of 1536-well plates using a BioRAPTR Flying Reagent Dispenser (Let's Go Robotics (LGR), Carlsbad, CA). A no-enzyme control (0.01% BSA in TES assay buffer) was added to columns 1-2.
# 2. 25 nL, library and DMSO controls were added to each well with a pin tool (Kalypsys).
# 3. The assay plates were incubated for 30 minutes at room temperature.
# 4. 1 µL of master mix (500 nM glutathione reductase (GR), 5 mM reduced glutathione (GSH), 2.5 mM NADPH in assay buffer) was added.
# 5. 1 µL of cumene hydroperoxide (CHP) ([2.5 mM] in 50% EtOH) was then added within 5 minutes to initiate the reaction. Final concentrations were: 200 nM GPX4, 1 mM GSH, 0.5 mM CHP, 0.5 mM NADPH, 100 nM GR, 0.01% BSA.
# 6. Initial fluorescence readout (t=0) at 340/450 nm was measured using a ViewLux multimodal detector (PerkinElmer, Waltham, MA).
# 8. Endpoint fluorescence readout (t=15) at 340/450 nm was measured 15 min after room temperature incubation.
# Potency is read from the fitted curve at half-maximal effect.
# Sequence of Phospholipid hydroperoxide glutathione peroxidase GPX4 (Homo sapiens) (P36969 whole entry, looked up): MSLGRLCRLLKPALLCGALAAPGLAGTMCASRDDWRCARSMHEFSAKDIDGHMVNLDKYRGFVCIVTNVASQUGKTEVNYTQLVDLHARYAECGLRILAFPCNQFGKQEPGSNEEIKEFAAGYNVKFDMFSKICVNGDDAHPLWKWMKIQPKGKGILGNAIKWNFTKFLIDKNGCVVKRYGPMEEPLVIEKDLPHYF
row,Compound,Potency
1,COc1cc(Nc2nc3ccccc3nc2NS(=O)(=O)c2cccc(NC(=O)c3ccc(C)c(OC)c3)c2)cc(OC)c1,inactive
2,O=C(O)c1cc(C(F)(F)F)ccc1N1CC[C@H](OCc2ccccn2)C1,inactive
3,O=C(O)CC1(O)C(=O)Nc2ccccc21 (stereo not given),inactive
4,COc1cc(/C=C/C(=O)O[C@@H]2O[C@H](CO)[C@@H](O)[C@H](O)[C@H]2O)ccc1O,inactive
5,Nc1ncnc2c1C(=O)N(c1ccc(C3CCC(CC(=O)O)CC3)cc1)CCO2 (stereo not given),inactive
6,OC[C@H]1O[C@@H](Oc2cc(O)cc(-c3cc4ccc(O[C@@H]5O[C@H](CO)[C@@H](O)[C@H](O)[C@H]5O)cc4o3)c2)[C@H](O)[C@@H](O)[C@@H]1O,inactive
7,C=C1[C@@H]2CC[C@@]3(C)[C@H](c4ccoc4)OC(=O)C[C@]13O[C@H]1CC(=O)C(C)(C)[C@H](C(O)C(=O)OC)[C@]12C (stereo not given in full),inactive
8,O=C(OC[C@H]1O[C@H](O[C@]2(CO)O[C@H](CO)[C@@H](O)[C@@H]2O)[C@H](O)[C@@H](O)[C@@H]1O)c1ccc(O)cc1,inactive
9,CC(=O)O[C@H]1C[C@@H](O)C(C)(C)C2C[C@@H](OC(C)=O)[C@]3(C)C(CC[C@@]4(C)[C@H](c5ccoc5)OC(=O)[C@H]5O[C@]543)[C@]21C (stereo not given in full),inactive
10,CCN1CCN(C(=O)N[C@@H](C(=O)N[C@@H]2C(=O)N3[C@@H]2SC(C)(C)[C@@H]3C(=O)O)c2ccccc2)C(=O)C1=O,inactive
11,CC1(C)CC[C@]2(C(=O)O)CC[C@]3(C)C(=CCC4[C@@]5(C)CC[C@H](O[C@@H]6O[C@H](C(=O)O)[C@@H](O)[C@H](O[C@@H]7O[C@H](CO)[C@H](O)[C@H](O)[C@H]7O)[C@H]6O[C@@H]6O[C@H](CO)[C@@H](O)[C@H](O)[C@H]6O)C(C)(C)C5CC[C@]43C)[C@@H]2C1 (stereo not given in full),inactive
12,CC(C)CC(=O)NCCn1cc(C(=O)O)c(=O)cc1C(O)c1ccccc1 (stereo not given),inactive
13,COc1cccc(C)c1C(=O)O[C@@H]1C[C@H](O[C@H]2[C@H](O)C[C@H](O[C@@H]3CCC[C@H]4[C@H]3C=C[C@@H]3CCCC/C=C/[C@H]5C=C(C(=O)O)[C@@H](C)C[C@@]56OC(=O)C(=C6O)OC(=O)[C@@]34C)O[C@@H]2C)O[C@H](C)[C@H]1O,inactive
14,C/C=C1\[C@H](O[C@@H]2O[C@H](CO)[C@@H](O)[C@H](O)[C@H]2O)OC=C(C(=O)OCCc2ccc(O)cc2)[C@H]1CC(=O)OCCc1ccc(O)cc1,inactive
15,C=C(C(=O)O)[C@@H]1CC[C@@]2(C)CCC[C@@](C)(O)[C@@H]2C1,inactive
16,CCC(C)(C)C1CCc2c(sc(NC(=O)c3ccc(Br)cc3)c2C#N)C1 (stereo not given),inactive
17,CC(=O)c1c(C)cccc1O[C@@H]1O[C@H](CO)[C@@H](O)[C@H](O)[C@H]1O,inactive
18,CC1(C)CC=C(c2cnc3ccccc3c2)c2cc(C(=O)Nc3ccc(C(=O)O)cc3)ccc21,inactive
19,COc1cc2c(cc1O)CC(O)(CO)C(CO)C2c1ccc(OC2OC(CO)C(O)C(O)C2O)c(OC)c1 (stereo not given),inactive
20,C=C1Cc2c(Cl)cc3[nH]c4c5c3c2[C@@]2(O)[C@@H]1C[C@@H]2C(C)(C)O[C@H]5C1CC[C@@]2(O)[C@@]35O[C@@H]3[C@H]3OC(C)(C)[C@H]3O[C@H]5CC[C@]2(C)[C@@]41C (stereo not given in full),inactive

row,Compound,Potency
1,Cc1cc(=O)oc2cc(NC(=O)[C@H](CCC(=O)O)NC(=O)[C@H](CC(C)C)NC(=O)[C@H](CC(C)C)NC(=O)OCc3ccccc3)ccc12 (Cbz-Leu-Leu-Glu-{AMC}),22.7 µM (active)
2,CC(C)c1ccc2c(c1)CCC1[C@](C)(C(=O)O)CCC[C@]21C (stereo not given in full),inactive
3,CC(C)=CCC/C(C)=C/CO[C@@H]1O[C@H](CO[C@@H]2O[C@@H](CO)[C@H](O)[C@H]2O)[C@@H](O)[C@H](O)[C@H]1O,inactive
4,CCOC(=O)C1=C(N)Oc2ccc(Cl)cc2C1C(C#N)C(=O)OCC (stereo not given),inactive
5,CC(C)C1NC(=O)CNC(=O)C2CCCN2C(=O)C(Cc2c[nH]c3ccccc23)NC(=O)CNC(=O)C(Cc2ccc(O)cc2)NC(=O)CNC1=O (stereo not given) (cyclo(GVGYGWP); configuration not given here),inactive
6,C=C1CC[C@@H]2[C@](C)(CO)[C@H](O[C@@H]3O[C@H](CO)[C@@H](O)[C@H](O)[C@H]3O)CC[C@@]2(C)[C@@H]1C/C=C1/C(=O)OC[C@H]1O,inactive
7,CC(=O)OCC1=CCC2C(C)(C)CCCC2(C)C12CCC(C)(CC(=O)O)O2 (stereo not given),inactive
8,CCC(C)C(N)C(=O)NCCN1CCOCC1 (stereo not given),inactive
9,C=C1CC2C3(C)C(O)CC(=O)C(C)(C)C3C(O)C(OC(C)=O)C2(C)C2C(=O)OC(C)(C(=O)OC)C(=O)C12C (stereo not given),inactive
10,O=C(N[C@@H]1CC[C@@H](c2cccc(F)c2F)CN(CC(F)(F)F)C1=O)N1CCC(n2c(=O)[nH]c3ncccc32)CC1,inactive
11,CN(C)c1ccc(C2O[C@@H](c3ccccc3)C[C@H](c3ccccc3)O2)cc1 (stereo not given in full),inactive
12,COc1ccc(-n2c(SCC#N)nc3sc4c(c3c2=O)CCCC4)cc1,inactive
13,CC1(C)O[C@H]2CC(=O)OC[C@@]23C1=C(O)C(=O)[C@]1(C)C3CC[C@@]2(C)[C@H](c3ccoc3)OC(=O)[C@H]3O[C@]321 (stereo not given in full),inactive
14,Cc1cn(-c2cc(NC(=O)c3ccc(C)c(Nc4nccc(-c5cnccn5)n4)c3)cc(C(F)(F)F)c2)cn1,inactive
15,N#Cc1ccc(C2CCCc3cncn32)cc1 (stereo not given),inactive
16,CN[C@H](CNC(=O)N1CCC[C@@H]([C@@H](OCCNC(=O)OC)c2cccc(Cl)c2)C1)C[C@H]1CCCOC1,inactive
17,CC1=CCC2C(C)(C)CCCC2(C)C1CC12OC1C(O)C(CO)=CC2O (stereo not given),inactive
18,CC1(C)CC[C@]2(C(=O)O[C@@H]3O[C@H](CO)[C@@H](O)[C@H](O)[C@H]3O)CC[C@]3(C)C(=CCC4[C@@]5(C)CC[C@H](O[C@@H]6O[C@H](C(=O)O)[C@@H](O)[C@H](O)[C@H]6OC6OC(CO)C(O)C(O)C6O)C(C)(C)C5CC[C@]43C)[C@@H]2C1 (stereo not given in full),inactive
19,CC1(C)CC[C@]2(C(=O)O)CC[C@]3(C)C(=CCC4[C@@]5(C)C(=O)C[C@H](O)[C@@](C)(CO)C5CC[C@]43C)[C@@H]2C1 (stereo not given in full),inactive
20,O=C(NCC(=O)N1CCCC1)Nc1ccc2ccccc2c1,inactive
